# Rows were chosen to be rich in hits. Some 19% of all compounds tested hit in one or more screens of this group.
# VP16 counter = inhibits Gal4-VP16 luciferase reporter, ROR gamma counter-screen; Potency, µM (doses to about 53.6 µM), for inactives: top-dose activity, negative = inhibition, hits mostly inhibitors; hit rate 3.5% among 310,000; Drosophila S2 Gal4-VP16 UAS-luciferase, luminescence, 20 h; AID 2546;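 note: Gal4-VP16 expression switched on by copper sulfate through the metallothionein promoter; nearly all actives have a fitted effect of over 50% in size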
# DT40 TDP1 CPT = growth inhibition of DT40 Tdp1-/-;hTDP1 cells with camptothecin (screen for TDP1 inhibitors) | Potency, µM (highest dose often 46.2 µM), without a hit: top-dose activity change, negative = growth inhibition, actives largely listed as inhibitors | hit rate 12% among 420,000 | chicken DT40 Tdp1-/-;hTDP1 cells + 20 nM CPT, ATP luminescence, 48 h; note: nearly all actives have a fitted effect of over 55% in size
#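 Cell growth measured by CellTiter-Glo luminescence after a minimum 48 h, 37 C compound exposure with 20 nM CPT in Tdp1-knockout DT40 cells stably expressing hTDP1, seeded 400/well; qHTS titration format.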
# TDP1 cell noCPT = qHTS for Inhibitors of human tyrosyl-DNA phosphodiesterase 1 (TDP1): qHTS in cells in absence of CPT | hit rate 15% among 420,000 | AID 686978, 2013 | Potency, µM (titrated, usually from 46.2 µM), for inactives: at the highest dose activity change, negative = growth inhibition, hits mostly inhibitors | DT40 Tdp1-/- hTDP1 cells, no CPT, ATP luminescence, 48 h; note: nearly all actives have a fitted effect of over 55% in size
#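 Camptothecin absent (DMSO only). Human TDP1-complemented DT40 knockout cells, 400 cells/well, 37 °C for minimum 48 hr; ATP measured via CellTiter-Glo, 30 min dark incubation, luminescence.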
# RORgamma inh = blocks mouse ROR gamma transcriptional activity. P51450. Drosophila S2 Gal4-RORgamma UAS-luciferase reporter, 20 h. Potency, µM (titrated, usually from 53.6 µM), without a hit: at the highest dose activity change, negative = inhibition, actives largely listed as inhibitors. hit rate 5.4% among 310,000. AID 2551; note: nearly all actives have a fitted effect of over 60% in size
#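 ROR gamma transcriptional activity was tracked as Gal4-UAS luciferase output in stably transfected Drosophila Schneider cells, with compound added 1 hr before 700 uM copper sulfate induction and a 20 hr ambient-temperature incubation.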
# TDP1 block = TDP1 (human) enzyme inhibition. Q9NUW8. AID 485290. recombinant TDP1, AlphaScreen DNA substrate cleavage. hit rate 0.28% among 350,000. Potency, µM (doses to about 130 µM), for inactives: at the top dose activity change, negative = inhibition, hits mostly inhibitors; note: nearly all actives have a fitted effect of over 40% in size
# Target sequence (Q9NUW8 whole entry, looked up): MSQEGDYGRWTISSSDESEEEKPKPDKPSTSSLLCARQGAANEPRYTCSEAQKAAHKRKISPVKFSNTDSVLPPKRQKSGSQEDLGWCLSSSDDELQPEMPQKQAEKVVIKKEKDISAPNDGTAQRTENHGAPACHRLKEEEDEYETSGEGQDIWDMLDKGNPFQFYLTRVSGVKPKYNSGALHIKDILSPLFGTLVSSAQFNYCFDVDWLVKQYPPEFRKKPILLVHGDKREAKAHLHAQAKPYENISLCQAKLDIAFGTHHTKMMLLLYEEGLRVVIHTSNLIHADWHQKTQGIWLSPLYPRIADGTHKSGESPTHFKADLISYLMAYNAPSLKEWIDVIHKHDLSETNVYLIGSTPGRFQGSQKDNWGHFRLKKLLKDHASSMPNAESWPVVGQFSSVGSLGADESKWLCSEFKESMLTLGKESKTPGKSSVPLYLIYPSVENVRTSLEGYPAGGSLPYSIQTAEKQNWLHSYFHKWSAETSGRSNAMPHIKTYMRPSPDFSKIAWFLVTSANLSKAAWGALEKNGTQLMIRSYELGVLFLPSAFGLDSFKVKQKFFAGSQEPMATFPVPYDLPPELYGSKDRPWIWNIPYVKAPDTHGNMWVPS
#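 AlphaScreen read-out: signal falls as enzyme removes the 3' tyrosine-FITC from a 5'-biotinylated DNA oligo (15 nM, 5 min, RT). Enzyme was E. coli-made recombinant Tdp1 at 1 nM, exposed to compound for 15 min beforehand; beads 10 ug/ml, 10 min.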
# Active calls of the source: *; ? = inconclusive; . = not tested or not shown. Calls come from the whole dose curve; as a rule, active = well fitted curve in the direction sought with a large enough effect; inconclusive = small, poorly fitted or top-dose-only effect, or another doubt; inactive = no such curve, though single readings can be large; an effect the other way counts as inactive or inconclusive. % is set by controls: 0 for no effect and ±100 for the full control effect; potency is the fitted concentration of half-maximal effect.
SMILES,VP16 counter,DT40 TDP1 CPT,TDP1 cell noCPT,RORgamma inh,TDP1 block
COc1ccc([N+](=O)[O-])cc1NC(=O)C(C)c1ccccc1 (stereo not drawn),-19%,-14%,-27%,6%,2%
O=C(Nc1ccccc1N1CCOCC1)c1ccc([N+](=O)[O-])s1,.,16µM*,16µM*,.,7%
O=c1c(O)c(-c2ccc(O[C@@H]3O[C@H](CO)[C@@H](O)[C@H](O)[C@H]3O)c(O)c2)oc2cc(O)cc(O)c12,-3%,.,.,1%,8%
O=C(Cn1cc(/C=N/NC(=O)c2cccc3ccccc23)c2ccccc21)Nc1ccc(F)cc1,-8%,?,?,0%,.
Cc1ccc(C(=O)CSc2nnc(C)s2)cc1,-5%,-4%,-7%,5%,-7%
CCN(C(=O)COC(=O)CCS(=O)(=O)c1ccccc1)c1c(N)n(Cc2ccccc2)c(=O)[nH]c1=O,.,1%,1%,.,.
COc1cc(OC)c2c(-c3ccccc3)cc(=O)oc2c1C(CC(=O)N1CCN(c2ccccc2)CC1)c1ccc2c(c1)OCO2 (stereo not drawn),1%,.,.,-3%,?
CCCCCCCCC/C(=N\O)c1ccccn1,11µM*,23µM*,23µM*,3.5µM*,8%
O=C(Nc1nc(-c2ccc(F)cc2)cs1)C1CCCO1 (stereo not drawn),-1%,?,?,42%,0%
Clc1ccc(C(c2ccccc2)N2CCN(c3ccccn3)CC2)cc1 (stereo not drawn),12%,?,18µM*,-22%,3%
O=S(=O)(c1ccccc1)N1CCC(O)(CSc2ccc(Cl)cc2)CC1,?,?,26µM*,15%,-1%
CCOc1cc2c3c(c1)C(C)CC(C)(C)N3C(=O)C2=O (stereo not drawn),1%,?,18µM*,-1%,0%
Cc1cccc2cc(-c3ccccc3)c(-c3ccccc3)c[n+]12,?,8.2µM*,7.3µM*,?,8%
CNS(=O)(=O)c1cccc(C(=O)OCC(=O)Nc2ccc(-c3nc4ccc(C)cc4s3)cc2)c1,?,?,?,0.22µM*,1%
O=S(=O)(NCc1ccccc1)c1cccc2nsnc12,1%,-5%,-9%,8%,-6%
COc1ccc(C(C)(C)C)cc1NC(=O)c1cc(S(=O)(=O)N(C)C)ccc1N1CCCC1,-1%,21µM*,?,-28%,5%
CC(=O)Nc1nc(-c2ccc3c(c2)CC(C)N3C(=O)C2CC2)c(C)s1 (stereo not drawn),13%,1.2µM*,2.1µM*,10%,.
Cc1cccc(/C=N\NC(=O)c2ccccc2-n2cccc2)c1,-1%,11%,-10%,-27%,2%
O=C(NCCCN1CCN(CCCNC(=O)c2cccc([N+](=O)[O-])c2)CC1)c1cccc([N+](=O)[O-])c1,3%,2%,?,20%,5%
O=C(CN(C(=O)CCC(=O)Nc1nccs1)c1ccccc1F)NCc1ccc(F)cc1,-2%,0%,-21%,2%,0%
CCCN1CC23C=CC(O2)C(C(=O)O)C3C1=O (stereo not drawn),1%,7%,18%,-1%,7%
COc1ccccc1CCNC(=O)C(=O)NCC(c1cccs1)S(=O)(=O)c1ccc(C)cc1 (stereo not drawn),.,15µM*,21µM*,.,-3%
COc1cccc(CNCCc2c[nH]c3ccccc23)c1OCc1ccccc1,-19%,7.3µM*,9.2µM*,8%,2%
COc1ccccc1CNC(=S)NC1CCCCC1,10µM*,?,?,2.2µM*,1%
O=C(C[n+]1ccccc1)c1cccc([N+](=O)[O-])c1,.,-8%,-3%,.,.
SMILES,VP16 counter,DT40 TDP1 CPT,TDP1 cell noCPT,RORgamma inh,TDP1 block
O=[N+]([O-])c1ccc(C[n+]2ccc(Cc3ccccc3)cc2)cc1,5%,18µM*,10µM*,-4%,5%
O=C(Nc1ccccc1)NC1CCN(Cc2ccccc2)CC1,6%,-13%,-1%,3%,1%
Cc1nc(N2CCOCC2)c2c3c(sc2n1)CCC3,-5%,-8%,?,?,1%
COc1ccccc1N1C(=O)C(=O)N(C)C1=O,.,6%,-1%,.,.
CCc1ccc2[nH]c(=O)c(CN(CCN(C)C)C(=O)Nc3ccccc3)cc2c1,-1%,?,?,5%,6%
CCCCCCc1cc2cc(S(=O)(=O)c3ccc(F)cc3)c(=O)oc2cc1O,?,21µM*,?,40%,0%
COC(CNC(=O)c1cc(S(=O)(=O)N2CCc3ccccc32)ccc1F)OC,5%,?,0%,32%,.
O=C(Cc1cccc2ccccc12)Nc1nc2ccccc2[nH]1,8.9µM*,?,-25%,7.9µM*,8%
C=CCN(CC=C)C(=S)NC(=O)/C=C/c1ccc(C)cc1,?,-16%,?,6.3µM*,0%
N#C/C(=C\c1cccs1)C(=O)Nc1nccs1,?,?,2.9µM*,7.1µM*,3%
CC(=O)c1cccc(NC(=O)C2CC(=O)N(c3ccc4c(c3)OCCO4)C2)c1 (stereo not drawn),.,-14%,-3%,.,0%
CCc1ccc2occ(CC(=O)Nc3sc4c(c3C(=O)OC)CCC4)c2c1,.,13µM*,18µM*,.,9%
CCn1cc(C(=O)NCCc2ccc(Cl)cc2)c(=O)c2cc(S(=O)(=O)N3CCC(C)CC3)ccc21,.,?,18µM*,.,2%
Cc1csc2c(N3CCN(C(=O)c4ccc(C(C)(C)C)cc4)CC3)ncnc12,?,?,4.1µM*,?,5%
COC(=O)c1[nH]c2ccccc2c1NC(=O)c1ccccc1[N+](=O)[O-],-6%,3%,1%,18%,8%
CCOc1ccccc1-c1cc(-c2n[nH]c(=S)n2CC)c2ccccc2n1,-16%,?,18µM*,5.6µM*,8%
CC(C)(C)c1csc(NNC(=O)c2ccc(Br)cc2)n1,2.8µM*,?,?,1.3µM*,6%
Cc1cc(Nc2cc(F)ccc2C)nc(-n2nc(C)cc2C)n1,.,5.2µM*,5.2µM*,.,8%
COc1ccc(-c2ccc3c(c2)S(=O)(=O)c2cccc(C(=O)NC4CCCCC4)c2C3=O)cc1OC,.,15µM*,23µM*,.,-4%
NC(=O)CSc1nc2ccc(NC(=O)COc3ccccc3)cc2s1,.,?,23µM*,.,-3%
CCOc1ccc(NC(=O)COC(=O)Cc2ccc(S(=O)(=O)N3CCOCC3)s2)cc1,-4%,10%,3%,33%,3%
C=CCSc1nnc(NC(=O)c2nc(SCC)ncc2Cl)s1,?,?,-4%,11µM*,8%
Cc1csc(=N)n1CC(=O)N1CCc2ccccc21,3%,-25%,-19%,22%,6%
C/C(=N\NC(=S)NCc1ccccc1)c1ccccc1F,-9%,-3%,?,1.3µM*,8%
COc1ccc(-c2nn(-c3ccccc3)cc2C(=O)N2CCOCC2)cc1,-9%,-4%,2%,18%,2%
